Here are results for 39 targets from the supplement of paper PMC10849652.

About 7,900 targets were measured; listed, in parts, are those with a hit and a random draw of the rest. About 0.6% of all pairs of compound and target were hits. Values without a mark were called inactive.

Chain of UniProt Q96I59 (Q96I59 whole entry, looked up): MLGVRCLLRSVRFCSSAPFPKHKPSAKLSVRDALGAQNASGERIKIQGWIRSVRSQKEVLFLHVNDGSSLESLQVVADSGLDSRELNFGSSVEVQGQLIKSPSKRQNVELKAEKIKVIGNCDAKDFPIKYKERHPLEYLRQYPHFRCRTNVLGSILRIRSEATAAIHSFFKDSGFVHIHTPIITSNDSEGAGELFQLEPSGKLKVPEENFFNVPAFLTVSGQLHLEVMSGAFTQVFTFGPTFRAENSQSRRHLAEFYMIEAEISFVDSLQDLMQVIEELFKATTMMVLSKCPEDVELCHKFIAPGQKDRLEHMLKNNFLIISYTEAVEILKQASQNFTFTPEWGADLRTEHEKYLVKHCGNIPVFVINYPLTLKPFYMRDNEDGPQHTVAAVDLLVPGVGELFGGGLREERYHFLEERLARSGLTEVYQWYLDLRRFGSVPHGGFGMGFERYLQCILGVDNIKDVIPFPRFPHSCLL
Chain of UniProt P55209 (P55209 whole entry, looked up): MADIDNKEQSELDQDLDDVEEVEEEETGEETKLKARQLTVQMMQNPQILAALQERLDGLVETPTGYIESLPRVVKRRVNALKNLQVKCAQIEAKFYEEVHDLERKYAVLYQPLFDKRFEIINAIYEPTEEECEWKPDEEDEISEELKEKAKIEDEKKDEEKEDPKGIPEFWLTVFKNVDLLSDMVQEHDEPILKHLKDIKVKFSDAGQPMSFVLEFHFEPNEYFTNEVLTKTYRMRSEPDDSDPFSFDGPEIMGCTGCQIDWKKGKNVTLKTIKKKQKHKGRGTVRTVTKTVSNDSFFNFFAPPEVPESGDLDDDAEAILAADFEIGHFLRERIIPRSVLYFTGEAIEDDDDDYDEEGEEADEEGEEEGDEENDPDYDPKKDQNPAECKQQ
Chain of UniProt Q13952 (Q13952 whole entry, looked up): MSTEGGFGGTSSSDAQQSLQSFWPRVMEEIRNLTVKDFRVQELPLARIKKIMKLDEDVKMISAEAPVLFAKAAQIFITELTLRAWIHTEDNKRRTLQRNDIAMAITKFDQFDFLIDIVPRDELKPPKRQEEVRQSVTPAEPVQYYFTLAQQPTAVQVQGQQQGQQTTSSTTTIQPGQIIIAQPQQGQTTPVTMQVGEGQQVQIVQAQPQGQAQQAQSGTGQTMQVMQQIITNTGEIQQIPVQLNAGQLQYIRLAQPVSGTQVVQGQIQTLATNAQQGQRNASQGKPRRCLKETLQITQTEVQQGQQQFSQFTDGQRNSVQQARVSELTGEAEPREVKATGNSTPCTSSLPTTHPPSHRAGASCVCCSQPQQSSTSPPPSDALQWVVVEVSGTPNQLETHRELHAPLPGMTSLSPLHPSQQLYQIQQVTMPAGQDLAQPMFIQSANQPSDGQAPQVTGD
Chain of UniProt P51948 (P51948 whole entry, looked up): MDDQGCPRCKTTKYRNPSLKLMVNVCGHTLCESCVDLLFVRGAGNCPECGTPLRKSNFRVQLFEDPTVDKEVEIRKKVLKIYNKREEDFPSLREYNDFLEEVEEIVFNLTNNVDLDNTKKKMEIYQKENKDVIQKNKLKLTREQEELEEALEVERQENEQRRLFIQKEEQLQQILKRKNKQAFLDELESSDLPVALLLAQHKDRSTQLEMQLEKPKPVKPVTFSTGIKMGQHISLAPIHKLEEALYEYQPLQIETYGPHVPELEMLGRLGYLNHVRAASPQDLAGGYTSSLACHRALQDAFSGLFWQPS
Chain of UniProt Q96MF7 (Q96MF7 whole entry, looked up): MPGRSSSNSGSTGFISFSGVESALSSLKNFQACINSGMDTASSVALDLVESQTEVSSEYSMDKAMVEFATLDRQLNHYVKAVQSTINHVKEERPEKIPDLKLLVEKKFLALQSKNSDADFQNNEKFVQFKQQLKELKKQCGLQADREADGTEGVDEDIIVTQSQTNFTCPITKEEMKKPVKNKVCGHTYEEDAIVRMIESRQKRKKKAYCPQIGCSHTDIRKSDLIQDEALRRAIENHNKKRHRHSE
Chain of UniProt Q15021 (Q15021 whole entry, looked up): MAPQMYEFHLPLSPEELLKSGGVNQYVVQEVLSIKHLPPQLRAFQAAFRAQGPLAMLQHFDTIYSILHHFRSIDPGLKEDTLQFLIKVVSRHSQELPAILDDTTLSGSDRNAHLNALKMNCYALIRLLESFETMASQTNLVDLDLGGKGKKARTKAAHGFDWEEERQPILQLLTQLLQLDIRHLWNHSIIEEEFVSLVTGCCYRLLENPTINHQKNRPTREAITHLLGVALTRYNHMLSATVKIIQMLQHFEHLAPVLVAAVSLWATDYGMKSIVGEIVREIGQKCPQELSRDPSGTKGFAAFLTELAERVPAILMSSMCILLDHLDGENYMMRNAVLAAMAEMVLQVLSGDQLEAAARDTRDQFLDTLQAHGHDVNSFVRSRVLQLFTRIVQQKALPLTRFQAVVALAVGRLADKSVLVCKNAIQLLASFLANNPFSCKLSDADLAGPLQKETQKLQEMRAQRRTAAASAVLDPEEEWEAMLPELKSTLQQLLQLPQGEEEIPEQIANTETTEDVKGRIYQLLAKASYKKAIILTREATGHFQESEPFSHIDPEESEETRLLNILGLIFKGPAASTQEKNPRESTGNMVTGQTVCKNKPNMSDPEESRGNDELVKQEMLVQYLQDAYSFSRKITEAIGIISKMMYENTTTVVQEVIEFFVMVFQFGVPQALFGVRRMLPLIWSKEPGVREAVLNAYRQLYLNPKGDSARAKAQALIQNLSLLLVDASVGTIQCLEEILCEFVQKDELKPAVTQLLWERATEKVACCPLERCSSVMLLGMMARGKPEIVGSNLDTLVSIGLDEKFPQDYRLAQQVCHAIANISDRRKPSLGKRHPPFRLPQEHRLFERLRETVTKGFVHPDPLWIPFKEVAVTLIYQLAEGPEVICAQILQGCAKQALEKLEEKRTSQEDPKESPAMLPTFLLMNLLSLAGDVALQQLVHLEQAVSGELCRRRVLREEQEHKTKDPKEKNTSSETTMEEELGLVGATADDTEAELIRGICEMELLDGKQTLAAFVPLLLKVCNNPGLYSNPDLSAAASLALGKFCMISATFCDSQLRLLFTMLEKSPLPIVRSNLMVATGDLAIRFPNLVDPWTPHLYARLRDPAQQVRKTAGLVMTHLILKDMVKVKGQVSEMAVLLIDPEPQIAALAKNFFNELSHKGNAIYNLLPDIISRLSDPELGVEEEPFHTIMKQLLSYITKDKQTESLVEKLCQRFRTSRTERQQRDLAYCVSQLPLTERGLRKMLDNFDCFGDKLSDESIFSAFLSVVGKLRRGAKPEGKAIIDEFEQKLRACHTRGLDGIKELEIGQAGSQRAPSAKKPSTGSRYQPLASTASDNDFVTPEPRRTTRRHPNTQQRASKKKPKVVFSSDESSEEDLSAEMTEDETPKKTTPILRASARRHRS
Chain of UniProt Q9BPX3 (Q9BPX3 whole entry, looked up): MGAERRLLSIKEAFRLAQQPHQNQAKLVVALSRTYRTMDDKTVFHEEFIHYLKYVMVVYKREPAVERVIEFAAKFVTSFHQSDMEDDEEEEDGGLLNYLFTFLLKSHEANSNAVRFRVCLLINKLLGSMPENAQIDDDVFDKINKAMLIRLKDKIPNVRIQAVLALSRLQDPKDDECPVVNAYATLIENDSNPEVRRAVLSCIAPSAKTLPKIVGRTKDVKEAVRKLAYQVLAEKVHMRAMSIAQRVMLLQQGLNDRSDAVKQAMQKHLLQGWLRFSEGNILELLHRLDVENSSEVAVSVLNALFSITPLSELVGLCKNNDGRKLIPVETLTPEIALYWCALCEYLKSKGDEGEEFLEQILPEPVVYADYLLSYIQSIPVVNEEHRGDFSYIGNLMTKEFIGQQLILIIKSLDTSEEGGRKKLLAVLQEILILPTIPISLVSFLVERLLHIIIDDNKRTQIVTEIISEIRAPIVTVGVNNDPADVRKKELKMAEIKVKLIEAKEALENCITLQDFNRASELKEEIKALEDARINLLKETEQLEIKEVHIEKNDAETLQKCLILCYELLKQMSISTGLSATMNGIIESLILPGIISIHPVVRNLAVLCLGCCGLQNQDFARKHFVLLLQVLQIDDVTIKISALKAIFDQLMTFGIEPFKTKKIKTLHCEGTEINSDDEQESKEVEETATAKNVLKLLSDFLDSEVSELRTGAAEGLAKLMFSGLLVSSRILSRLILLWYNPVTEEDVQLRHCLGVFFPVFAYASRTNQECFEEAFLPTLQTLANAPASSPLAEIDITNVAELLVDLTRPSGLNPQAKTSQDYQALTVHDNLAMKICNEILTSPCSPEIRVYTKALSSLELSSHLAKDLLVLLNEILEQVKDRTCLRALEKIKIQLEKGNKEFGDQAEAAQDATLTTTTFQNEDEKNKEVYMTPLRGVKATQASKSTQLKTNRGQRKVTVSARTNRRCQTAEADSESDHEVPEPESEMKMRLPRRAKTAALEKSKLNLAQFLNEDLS
Chain of UniProt Q8NCE2 (Q8NCE2 whole entry, looked up): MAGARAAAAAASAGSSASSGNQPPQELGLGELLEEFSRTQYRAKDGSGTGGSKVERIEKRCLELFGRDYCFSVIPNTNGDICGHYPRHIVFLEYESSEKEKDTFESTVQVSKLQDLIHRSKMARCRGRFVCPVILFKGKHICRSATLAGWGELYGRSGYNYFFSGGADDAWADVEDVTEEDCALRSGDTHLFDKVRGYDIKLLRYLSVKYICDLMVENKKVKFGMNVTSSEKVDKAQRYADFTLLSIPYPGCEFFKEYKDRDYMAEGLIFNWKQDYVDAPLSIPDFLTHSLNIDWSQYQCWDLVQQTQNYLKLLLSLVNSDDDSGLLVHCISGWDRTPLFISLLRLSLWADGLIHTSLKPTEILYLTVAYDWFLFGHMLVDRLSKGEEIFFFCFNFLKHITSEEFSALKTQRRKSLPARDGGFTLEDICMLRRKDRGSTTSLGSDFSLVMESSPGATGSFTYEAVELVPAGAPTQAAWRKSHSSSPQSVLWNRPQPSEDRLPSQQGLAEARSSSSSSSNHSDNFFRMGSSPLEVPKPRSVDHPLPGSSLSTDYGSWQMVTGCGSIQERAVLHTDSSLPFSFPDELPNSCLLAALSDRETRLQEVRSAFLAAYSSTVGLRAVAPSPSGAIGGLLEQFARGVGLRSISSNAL

Compound in one test: C1CCN(C1)C(=O)NC2=CC=CC(=C2)NC3=NC=C(C(=N3)NCCC4=CN=CN4)Br
The test is described as follows: log2 fold change, soluble protein after heating vs DMSO (PISA); higher = thermal stabilisation; K562 cells, 10 uM, 30 min; active = over 0.2 and 3.5 SD of the protein, either way, in both replicates (recomputed). In short, it runs like this: (§1)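 Thermal stability values are relative to control samples and come from duplicates. They are expressed as log2 fold changes. For measurement, K562 cells (2×10^6 cells/mL) received 10 μM compound for 30 min, and aliquots were heated for 3 min over 48°C-58°C, pooled, and extracted at 4°C in PBS with 0.5% NP-40. Soluble protein, the supernatant after 21,000xg for 90 min, was quantified by TMTpro 16plex LC-MS/MS with equalised channel sums.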
For MNAT1 (UniProt P51948), the log2 fold change is -0.067.

Take NUDT1 (UniProt P36639): the log2 fold change is -0.009.

For the target OGFR (UniProt Q9NZT2), the log2 fold change was 0.028.

On to MT-ND4 (UniProt P03905), for which the log2 fold change is -0.007.

MTFR1L (UniProt Q9H019): the log2 fold change is 0.036.

In the case of MRPS15 (UniProt P82914), the log2 fold change was -0.045.

As to NCAPG (UniProt Q9BPX3), the log2 fold change is -0.044.

Regarding MITD1 (UniProt Q8WV92), the log2 fold change was 0.03.

With NPC1 (UniProt O15118), the log2 fold change is 0.058.

For MRPS12 (UniProt O15235), the log2 fold change was 0.025.

Regarding MORC3 (UniProt Q14149), the log2 fold change was -0.026.

Turning to NRDC isoform 2 (UniProt O43847), the log2 fold change is -0.046.

Take NARS2 (UniProt Q96I59): the log2 fold change was -0.002.

On to MSTO1 (UniProt Q9BUK6), for which the log2 fold change was 0.011.

Turning to NECTIN2 (UniProt Q92692), the log2 fold change was -0.045.

As for NEDD4L (UniProt Q96PU5), the log2 fold change is -0.026.

In the case of NA, A0A0B4J2A0, the log2 fold change was -0.055.

In the case of NUCKS1 (UniProt Q9H1E3), the log2 fold change was 0.067.

As for MRPS9 (UniProt P82933), the log2 fold change was 0.002.

Consider NFYC (UniProt Q13952), for which the log2 fold change was -0.034.

In the case of MTMR14 (UniProt Q8NCE2), the log2 fold change is -0.05.

Turning to NSMCE2 (UniProt Q96MF7), the log2 fold change was -0.001.

As to NOP53 (UniProt Q9NZM5), the log2 fold change was 0.058.

In the case of MRPL47 (UniProt Q9HD33), the log2 fold change is -0.004.

With MRPL50 (UniProt Q8N5N7), the log2 fold change was -0.084.

As to NDUFA4 (UniProt O00483), the log2 fold change was 0.086.

In the case of NDUFS4 (UniProt O43181), the log2 fold change was 0.082.

On to MRPS16 (UniProt Q9Y3D3), for which the log2 fold change is -0.085.

Take NAP1L1 (UniProt P55209): the log2 fold change was -0.02.

Take OXA1L (UniProt Q15070): the log2 fold change is 0.012.

Regarding MSH6 (UniProt P52701), the log2 fold change was -0.095.

As to NMD3 (UniProt Q96D46), the log2 fold change is 0.064.

In the case of NDUFS8 (UniProt O00217), the log2 fold change was 0.014.

For NOP2 isoform 4 (UniProt P46087), the log2 fold change is 0.023.

Turning to NEU1 (UniProt Q99519), the log2 fold change is 0.012.

As to MRPS31 (UniProt Q92665), the log2 fold change is 0.003.

On to NCAPD2 (UniProt Q15021), for which the log2 fold change was -0.001.

As to MLX (UniProt Q9UH92), the log2 fold change was -0.012.

Turning to NFE2 (UniProt Q16621), the log2 fold change was -0.02.

Compound in another test: C1CN(CCC1(CC2=CC=C(C=C2)Cl)N)C3=NC=NC4=C3C=CN4
The description is as above. In short, it runs like this:
as §1
With MNAT1 (UniProt P51948), the log2 fold change is -0.01.

As for NUDT1 (UniProt P36639), the log2 fold change was 1.01 (active).

As to OGFR (UniProt Q9NZT2), the log2 fold change was -0.132.

With MT-ND4 (UniProt P03905), the log2 fold change is -0.036.

Take MTFR1L (UniProt Q9H019): the log2 fold change was -0.027.

With MRPS15 (UniProt P82914), the log2 fold change is -0.108.

Consider NCAPG (UniProt Q9BPX3), for which the log2 fold change is -0.104.

For the target MITD1 (UniProt Q8WV92), the log2 fold change was -0.024.

With NPC1 (UniProt O15118), the log2 fold change is 0.069.

With MRPS12 (UniProt O15235), the log2 fold change is -0.063.

Consider MORC3 (UniProt Q14149), for which the log2 fold change is -0.162.

For NRDC isoform 2 (UniProt O43847), the log2 fold change is 0.049.

On to NARS2 (UniProt Q96I59), for which the log2 fold change is -0.083.

Consider MSTO1 (UniProt Q9BUK6), for which the log2 fold change was -0.041.

As for NECTIN2 (UniProt Q92692), the log2 fold change was 0.077.

Consider NEDD4L (UniProt Q96PU5), for which the log2 fold change was -0.076.

Consider NA, A0A0B4J2A0, for which the log2 fold change was -0.007.

Turning to NUCKS1 (UniProt Q9H1E3), the log2 fold change is -0.002.

Regarding MRPS9 (UniProt P82933), the log2 fold change is -0.095.

For NFYC (UniProt Q13952), the log2 fold change is -0.042.

With MTMR14 (UniProt Q8NCE2), the log2 fold change is 0.028.

With NSMCE2 (UniProt Q96MF7), the log2 fold change is 0.008.

On to NOP53 (UniProt Q9NZM5), for which the log2 fold change was -0.387.

MRPL47 (UniProt Q9HD33): the log2 fold change is -0.273.

For MRPL50 (UniProt Q8N5N7), the log2 fold change is -0.073.

For the target NDUFA4 (UniProt O00483), the log2 fold change was -0.017.

NDUFS4 (UniProt O43181): the log2 fold change was 0.111.

Consider MRPS16 (UniProt Q9Y3D3), for which the log2 fold change was -0.097.

As to NAP1L1 (UniProt P55209), the log2 fold change is 0.07.

Take OXA1L (UniProt Q15070): the log2 fold change is 0.043.

As for MSH6 (UniProt P52701), the log2 fold change is -0.143.

Take NMD3 (UniProt Q96D46): the log2 fold change was -0.281 (active).

Take NDUFS8 (UniProt O00217): the log2 fold change is 0.035.

Regarding NOP2 isoform 4 (UniProt P46087), the log2 fold change was 0.006.

For the target NEU1 (UniProt Q99519), the log2 fold change was -0.047.

MRPS31 (UniProt Q92665): the log2 fold change was -0.066.

On to NCAPD2 (UniProt Q15021), for which the log2 fold change was -0.103.

MLX (UniProt Q9UH92): the log2 fold change was -0.143.

Regarding NFE2 (UniProt Q16621), the log2 fold change is -0.019.
